In PubChem BioAssay AID602340 (Broad Institute, 2012):
About 2,600 (0.79%) of roughly 330,000 compounds were called active. What follows is part of a selection rich in actives, with near analogues and random picks from the rest. Values without a mark were called inactive.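 Rule for the calls: active = mean ATP rescue above about 67%, or every replicate alone reaching that limit (limit read from the data, passing the limit was not always enough); inconclusive = no clear call, values can overlap the other calls; inactive = mean under the limit and some replicate under it.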

Experiment: suppressors of statin myotoxicity in C2C12 myotubes, primary screen, cell-based, single point, plate reader (AID 602340);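 note: myotubes were challenged with 10 µM simvastatin during compound exposure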
Conditions: C2C12 myotubes + simvastatin, ATP luminescence, 48 h; at 7.49 µM; hits give high values; scaled: DMSO 0, geranylgeraniol control 100

Row | Structure (SMILES) | rescue of ATP level
1 | COc1ccc(C(O)c2nc(-c3ccc4c(c3)OCO4)cs2)cc1 (centres undefined) | 87.4% (active)
2 | CO[C@@H]1CN(C)C(=O)c2ccc(NC(=O)c3ccc(F)cc3)cc2OC[C@H](C)NC[C@@H]1C | -3.77%
3 | Cc1ccc(S(=O)(=O)Nc2ccc3c(c2)CC(=O)N([C@@H](C)CO)C[C@H](C)[C@H](CN(C)Cc2ccccc2)O3)cc1 | 21.7%
4 | Cc1cccc(C=CC(=O)c2ccc(Cl)cc2)c1 | 3.66%
5 | CN1C(=O)c2cc(NS(=O)(=O)c3ccc(F)cc3)ccc2OC[C@@H]2O[C@@H](CC(=O)O)CC[C@H]21 | 1.01%
6 | C/C(=N/NC(=O)c1cc(Cl)ccc1O)C12CC3CC(CC(C3)C1)C2 | 173% (active)
7 | CO[C@@H]1CN(C)C(=O)c2cc(NC(=O)NC(C)C)ccc2OC[C@@H](C)N(CC2CC2)C[C@@H]1C | 3.47%
8 | CCOC(=O)c1c(NC(=O)CSc2cn(CC)c3ccccc23)sc2c1CCC2 | 15.7%
9 | Cc1ccc(C2=CSC3=NS(=O)(=O)CCN23)cc1C | 1.19%
10 | CN1c2ccccc2-c2nc3ccccc3n2C1c1ccco1 (centres undefined) | 96.4% (active)
11 | C[C@@H]1CCCCO[C@@H](CN(C)S(C)(=O)=O)[C@H](C)CN([C@@H](C)CO)C(=O)c2cc(NS(=O)(=O)c3ccc(F)cc3)ccc2O1 | 132% (active)
12 | C=CCNC(=S)N/N=C/c1ccc(C)s1 | 5.1%
13 | C[C@@H]1CN([C@H](C)CO)S(=O)(=O)c2ccc(C#CCC3CCCC3)cc2O[C@H]1CN(C)Cc1ccc(C(=O)O)cc1 | 3.68%
14 | CNC[C@H]1Oc2ncc(C#Cc3ccccc3F)cc2C(=O)N([C@H](C)CO)C[C@H]1C | -12.3%
15 | CC(C)NC(=O)N(C)C[C@@H]1Oc2ccc(N(C)C)cc2C(=O)N([C@@H](C)CO)C[C@H]1C | -49%
16 | CN1C(=O)c2cc(NS(C)(=O)=O)ccc2OC[C@H]2O[C@H](CC(=O)NCc3ccccc3)CC[C@H]21 | -11.2%
17 | CCCNC(=O)C[C@H]1CC[C@@H]2[C@H](COC[C@H](O)CN2CC2CCCCC2)O1 | -0.493%
18 | C[C@@H]1CCCCO[C@H](CN(C)S(=O)(=O)c2cn(C)cn2)[C@H](C)CN([C@@H](C)CO)C(=O)c2cc(NC(=O)Nc3ccc(C(F)(F)F)cc3)ccc2O1 | 0.993%
19 | N#Cc1ncc(C(F)(F)F)cc1Oc1cccnc1 | -4.63%
20 | CCOC(=O)C1CCN(C(=O)COc2cccc3ccccc23)CC1 | -0.757%
21 | COc1ccc(/C(O)=C2/C(=O)C(=O)N(CCCN(C)C)C2c2ccccc2)cc1OC (centres undefined) | 14.8%
22 | O=C(N/N=C/c1cccc(Br)c1)c1ccc(N2CCCC2=O)cc1 | -20%
23 | CO[C@H]1CN(C)C(=O)c2ccc(NC(=O)C3CC3)cc2OC[C@H](C)N(CCc2ccccc2)C[C@H]1C | 15.6%
24 | Cc1nc(-c2ccc(F)cc2)c(CC(=O)N2CCN(S(=O)(=O)c3ccc(F)cc3)CC2)s1 | -5.66%
25 | CO[C@@H]1CC[C@@H]2CCOc3ccc(C#N)cc3C(=O)N(C)[C@H](C)C(=O)N(C)C[C@@H]1O2 | 4.94%
26 | COc1ccc(OC)c(CNC(=O)C2CCCN(c3nc4ccccc4o3)C2)c1 (centres undefined) | 102% (active)
27 | Cc1noc(C)c1S(=O)(=O)N(C)C[C@@H]1Oc2c(NS(=O)(=O)c3cn(C)cn3)cccc2C(=O)N([C@@H](C)CO)C[C@H]1C | 5.29%

Row | Structure (SMILES) | rescue of ATP level
28 | COc1ccc(S(=O)(=O)N(C)C[C@H]2Oc3c(NC(=O)C4CCOCC4)cccc3C(=O)N([C@@H](C)CO)C[C@@H]2C)cc1 | -29.4%
29 | Cc1cc2nc(C)n(CCCNC(=O)Nc3ccccc3)c2cc1C | 93.8% (active)
30 | O=C(CSc1nc(-c2ccco2)cc(C(F)(F)F)n1)N1CCc2ccccc2C1 | 2.99%
31 | COCC(=O)N1C[C@H]2[C@@H](c3ccccc31)[C@@H](CO)N2C(=O)NC(C)C | 17%
32 | CC(=O)N1[C@@H](CO)[C@H](c2ccccc2)[C@@H]1CN(C(=O)c1ccccc1)C(C)C | 3.57%
33 | CCCNC(=O)N[C@@H]1C=C[C@H](CC(=O)NC2CCC2)O[C@H]1CO | 1.32%
34 | CCOC(=O)c1cc2ccccc2n1CC(=O)c1ccccc1 | 14.7%
35 | CN(C)C(=O)C[C@@H]1CC[C@H](NC(=O)NC2CCCCC2)[C@@H](CO)O1 | -1.33%
36 | OCCCNC(c1ccccc1)c1ccc(O)cc1 (centres undefined) | 116% (active)
37 | CNC(=O)C[C@H]1CC[C@@H]2[C@H](COc3ccc(NC(=O)Nc4cccc(F)c4)cc3C(=O)N2C)O1 | -6.73%
38 | O=C(C[C@H]1CC[C@H]2[C@@H](COC[C@@H](O)CN2CC2CCOCC2)O1)NCc1ccc(Cl)cc1 | 7.95%
39 | Cc1noc(C)c1NC(=O)N(C)C[C@H]1Oc2ccc(NC(=O)Cn3cnnn3)cc2CC(=O)N([C@H](C)CO)C[C@@H]1C | 3.98%
40 | CC(C)NC(=O)N1[C@H](CO)[C@@H]2c3ccccc3N(C(=O)c3ccccc3F)C[C@@H]21 | 6.22%
41 | C[C@@H]1CN([C@H](C)CO)C(=O)c2cccc(NS(=O)(=O)c3ccc(F)cc3)c2O[C@@H]1CN(C)C(=O)Nc1ccc(F)cc1 | 3.07%
42 | CCc1ccc(N2CC(C(=O)N3CCCCCC3)CC2=O)cc1 (centres undefined) | -5.19%
43 | C[C@@H]1CN([C@H](C)CO)C(=O)c2cccc(NC(=O)Nc3cccc4ccccc34)c2O[C@@H]1CN(C)C(=O)Nc1ccc(F)cc1 | 98.6% (active)
44 | CCCN1CCN(C(=O)CCCNC(=O)c2ccc(Cl)cc2)CC1 | -1.82%
45 | CC(=O)C1=C(O)C(=O)N(c2ccc(Br)cc2)C1c1ccc([N+](=O)[O-])cc1 (centres undefined) | 4.28%
46 | C[C@@H]1CCCCO[C@@H](CN(C)Cc2ccc(Cl)c(Cl)c2)[C@H](C)CN([C@@H](C)CO)C(=O)c2cc(NS(C)(=O)=O)ccc2O1 | 98% (active)
47 | COc1cccc(C(=O)Nc2ccc3c(c2)C(=O)N(C)[C@@H]2CC[C@@H](CC(=O)NCCCN4CCOCC4)O[C@@H]2CO3)c1 | 8.62%
48 | Cc1[nH]c(=O)c(C(=O)/C=C/c2ccccc2)c2c1CCCC2 | 165% (active)
49 | CN1C(=O)c2cc(NC(=O)c3ccc(Cl)cc3)ccc2OC[C@H]2O[C@H](CC(=O)O)CC[C@H]21 | -6.44%
50 | O=C(NCc1ccco1)c1ccc(Cn2c(=O)c3sccc3n(Cc3ccc(F)cc3)c2=O)cc1 | -13.7%
51 | COc1cccc(NC(=O)CN(C)C(=O)/C=C/c2cn(-c3ccccc3)nc2-c2cccs2)c1 | -0.997%
52 | C[C@H]1CN([C@@H](C)CO)C(=O)Cc2cc(NC(=O)CCCCCC(=O)Nc3ccccc3N)ccc2O[C@@H]1CN(C)Cc1ccncc1 | 20.5%
53 | CCC(=O)Nc1ccc2c(c1)C(=O)N(C)C[C@@H](OC)[C@@H](C)CN(Cc1ccccc1F)[C@H](C)CO2 | 10.8%
54 | Cc1noc(C)c1NC(=O)N[C@@H]1CC[C@H](CCNC(=O)C2CCC2)O[C@@H]1CO | 3.99%

Row | Structure (SMILES) | rescue of ATP level
55 | CO[C@H]1CN(C)C(=O)c2ccc(NC(=O)c3ccccc3F)cc2OC[C@H](C)N(C(=O)c2ccccc2F)C[C@H]1C | -0.874%
56 | C[C@@H]1CN([C@H](C)CO)C(=O)c2ccccc2-c2ccccc2CO[C@@H]1CN(C)S(=O)(=O)CC(F)(F)F | -2.03%
57 | CCOC(=O)c1c(-c2ccc(C)cc2C)csc1NC(=O)CSc1nnnn1C | 8.4%
58 | CCOC(=O)c1ccn(-c2nc(-c3ccco3)cc(C(F)(F)F)n2)n1 | 122% (active)
59 | C[C@H]1CN([C@@H](C)CO)C(=O)c2cc(-c3cccc(C(=O)N(C)C)c3)cnc2O[C@H]1CN(C)S(=O)(=O)c1ccccc1 | -7.9%
60 | COCCN1C(=O)N[C@@H](c2ccccc2)C(C(=O)OC)=C1C | -10.8%
61 | Cn1c(=O)c2c(nc(CN3CCOCC3)n2Cc2ccccc2)n(C)c1=O | 2.6%
62 | O=c1c2c(nc3n1CCCCC3)sc1c(O)cccc12 | 6.49%
63 | COc1ccc(S(=O)(=O)Nc2ccc3c(c2)CC(=O)N([C@H](C)CO)C[C@H](C)[C@H](CN(C)Cc2ccc(C(F)(F)F)cc2)O3)cc1 | 12%
64 | CN1CCN(CCCNC(=O)c2ccc(/C=C3\Oc4ccccc4N(Cc4ccc(Cl)cc4)C3=O)cc2)CC1 | 88.6% (active)
65 | COc1ccc(C2=NN(C(=O)CSc3nnnn3C)C(c3ccco3)C2)cc1 (centres undefined) | -6.88%
66 | Cc1ccc(SCC(=O)NNC(=O)c2ccc(S(C)(=O)=O)cc2)cc1 | 90% (active)
67 | CC=Cc1ccc2n(c1=O)C[C@@H]1[C@@H](CO)[C@H](C(=O)NCC)[C@H]2N1CCC(F)(F)F (mixture of isomers) | 12.8%
68 | C[C@@H]1CCCCO[C@@H](CN(C)S(C)(=O)=O)[C@@H](C)CN([C@@H](C)CO)C(=O)c2cc(NS(=O)(=O)c3ccc(Cl)cc3)ccc2O1 | 7.9%
69 | CC1(C(=O)O)CCCN(C(=O)/C=C/c2ccccc2)C1 (centres undefined) | 2.47%
70 | CC(C)NC(=O)NC(=O)COC(=O)c1ccc(NC(=O)CC#N)cc1 | 113% (active)
71 | CCCNC(=O)C[C@H]1C[C@@H]2c3cc(NC(=O)C4CCOCC4)ccc3O[C@@H]2[C@@H](CO)O1 | -1.71%
72 | COc1ccc(OC)c2c(N)c(C#N)c(C(F)(F)C(F)(F)F)nc12 | 89.2% (active)
73 | C[C@@H]1CN([C@@H](C)CO)C(=O)Cc2cc(NS(=O)(=O)c3cccs3)ccc2O[C@@H]1CN(C)S(=O)(=O)c1ccc(F)cc1 | -10.2%
74 | CO[C@H]1CN(C)C(=O)c2cc(NC(=O)c3ccc4c(c3)OCO4)ccc2OC[C@@H](C)N(CCC(F)(F)F)C[C@H]1C | 6.03%
75 | COc1ccccc1NC(=O)N1C[C@H](O)COC[C@H]2O[C@H](CC(=O)NCCc3ccccc3)CC[C@@H]21 | -6.91%
76 | Cc1cc(NCc2ccco2)n2c(nc3ccccc32)c1C#N | -35.7%
77 | COc1ccccc1-c1cnc2c(c1)C(=O)N([C@H](C)CO)C[C@@H](C)[C@@H](CN(C)Cc1ccncc1)O2 | 41.2%
78 | Nc1ccc(C(=O)OCC(=O)NC2CCCc3ccccc32)cc1[N+](=O)[O-] (centres undefined) | 150% (active)
79 | CCCNC(=O)N1[C@@H]2CN(C)c3ccccc3[C@@H]2[C@@H]1CO | 9.21%
